PubChem BioAssay AID1159580 (chemical genetic matrix, 2015)
Where “and” joins values, the source holds several entries; their conditions need not be identical. Identical values can stand only once. Among all 5,500 compounds or so, about 2,000 (36%) were called active. Not shown: some 18% with an inconclusive outcome. Some of the results follow. Values without a mark were called inactive. No stated cut-off is given here; in the data, active means normalized growth mostly below about 0.91 (no sharp cut-off); inconclusive means no clear call, values can overlap the other calls; inactive means mostly above about 0.92.

Test: chemical genetic growth profiling, strain panel (AID 1159580);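 further: tested at 20 µM; growth read once vehicle control cultures reached saturation at 30 °C; 1 = growth at the plate median or of vehicle wells; lower values mean less growth of the strain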
Settings: S. cerevisiae deletion strains, growth OD

O=C1[C@H](CCC(O)c2ccc(F)cc2)[C@@H](c2ccc(O)cc2)N1c1ccc(F)cc1 (stereo partly specified)
normalized growth (locus YAL013W, strain DEP1, active compounds read low): 0.988 | normalized growth (locus YAL021C, strain ccr4, active compounds read low): 0.999 | normalized growth (locus YAL026C, strain drs2, active compounds read low): 0.976 | normalized growth (locus YAL030W, strain snc1, active compounds read low): 0.968 | normalized growth (locus YBL061C, strain skt5, active compounds read low): 0.973 | normalized growth (locus YBR009C, strain hhf1, active compounds read low): 0.981 | normalized growth (locus YBR021W, strain FUR4, active compounds read low): 0.962 | normalized growth (locus YBR023C, strain chs3, active compounds read low): 0.979 | normalized growth (locus YBR171W, strain sec66, active compounds read low): 0.95 | normalized growth (locus YBR229C, strain ROT2, active compounds read low): 0.99 | normalized growth (locus YBR231C, strain swc5, active compounds read low): 0.976 | normalized growth (locus YBR279W, strain paf1, active compounds read low): 0.987 | normalized growth (locus YCL011C, strain gbp2, active compounds read low): 0.995 | normalized growth (locus YCL016C, strain dcc1, active compounds read low): 0.992 | normalized growth (locus YCL029C, strain bik1, active compounds read low): 0.968 | normalized growth (locus YCL069W, strain vba3, active compounds read low): 0.97 | normalized growth (locus YCR088W, strain abp1, active compounds read low): 0.967 | normalized growth (locus YDL005C, strain med2, active compounds read low): 0.956 | normalized growth (locus YDL035C, strain GPR1, active compounds read low): 0.989 | normalized growth (locus YDL040C, strain nat1, active compounds read low): 0.979 | normalized growth (locus YDL074C, strain BRE1, active compounds read low): 0.985 | normalized growth (locus YDL101C, strain DUN1, active compounds read low): 0.985 | normalized growth (locus YDL134C, strain PPH21, active compounds read low): 0.988 | normalized growth (locus YDL185W, strain tfp1, active compounds read low): 0.966 | normalized growth (locus YDL192W, strain arf1, active compounds read low): 0.977 | normalized growth (locus YDR001C, strain nth1, active compounds read low): 0.976 | normalized growth (locus YDR069C, strain doa4, active compounds read low): 0.966 | normalized growth (locus YDR101C, strain arx1, active compounds read low): 0.981 | normalized growth (locus YDR137W, strain rgp1, active compounds read low): 1.01 | normalized growth (locus YDR150W, strain NUM1, active compounds read low): 0.986 | normalized growth (locus YDR159W, strain sac3, active compounds read low): 0.931 | normalized growth (locus YDR162C, strain NBP2, active compounds read low): 1 | normalized growth (locus YDR195W, strain ref2): 0.915 | normalized growth (locus YDR297W, strain sur2, active compounds read low): 0.988 | normalized growth (locus YDR318W, strain mcm21, active compounds read low): 0.98 | normalized growth (locus YDR334W, strain swr1, active compounds read low): 0.983 | normalized growth (locus YDR335W, strain msn5, active compounds read low): 0.959 | normalized growth (locus YDR388W, active compounds read low): 0.972 | normalized growth (locus YDR392W, strain spt3, active compounds read low): 1.03 | normalized growth (locus YDR502C, strain sam2, active compounds read low): 0.98 | normalized growth (locus YEL003W, strain gim4, active compounds read low): 0.975 | normalized growth (locus YEL037C, strain rad23, active compounds read low): 0.957 | normalized growth (locus YEL061C, strain CIN8 (second series), active compounds read low): 0.966 | normalized growth (locus YEL061C, strain CIN8, active compounds read low): 0.993 | normalized growth (locus YER015W, strain faa2, active compounds read low): 0.99 | normalized growth (locus YER016W, strain bim1, active compounds read low): 0.968 | normalized growth (locus YER110C, active compounds read low): 0.971 | normalized growth (locus YER111C, strain swi4, active compounds read low): 0.969 | normalized growth (locus YER155C, strain BEM2 (second series), active compounds read low): 0.973 | normalized growth (locus YER155C, strain BEM2, active compounds read low): 1 | normalized growth (locus YER167W, strain BCK2, active compounds read low): 0.986 | normalized growth (locus YFR010W, strain ubp6, active compounds read low): 0.951 | normalized growth (locus YGL078C, strain dbp3, active compounds read low): 0.976 | normalized growth (locus YGL086W, strain mad1, active compounds read low): 0.984 | normalized growth (locus YGL167C, strain pmr1, active compounds read low): 0.965 | normalized growth (locus YGL173C, strain kem1, active compounds read low): 0.979 | normalized growth (locus YGL227W, strain vid30, active compounds read low): 0.974 | normalized growth (locus YGL240W, strain doc1, active compounds read low): 0.978 | normalized growth (locus YGL248W, strain PDE1, active compounds read low): 0.991 | normalized growth (locus YGL253W, strain hxk2, active compounds read low): 0.908 (active) | normalized growth (locus YGR078C, strain PAC10, active compounds read low): 1 | normalized growth (locus YGR135W, strain pre9, active compounds read low): 0.972 | normalized growth (locus YGR229C, strain SMI1, active compounds read low): 1.01 | normalized growth (locus YGR252W, strain gcn5, active compounds read low): 1.01 | normalized growth (locus YHR013C, strain ard1, active compounds read low): 0.951 | normalized growth (locus YHR027C, strain rpn1, active compounds read low): 0.972 | normalized growth (locus YHR030C, strain SLT2, active compounds read low): 0.983 and 0.956 | normalized growth (locus YHR079C, strain IRE1 (second series), active compounds read low): 0.96 | normalized growth (locus YHR079C, strain IRE1, active compounds read low): 0.961 | normalized growth (locus YHR094C, strain hxt1, active compounds read low): 0.977 | normalized growth (locus YHR129C, strain ARP1, active compounds read low): 0.987 | normalized growth (locus YHR142W, strain chs7, active compounds read low): 0.901 | normalized growth (locus YHR200W, strain rpn10, active compounds read low): 0.974 | normalized growth (locus YIL066C, strain RNR3, active compounds read low): 0.985 | normalized growth (locus YIL073C, strain SPO22, active compounds read low): 0.961 | normalized growth (locus YIL125W, strain kgd1, active compounds read low): 0.99 | normalized growth (locus YIR030C, strain dcg1, active compounds read low): 0.967 | normalized growth (locus YJL092W, strain hpr5, active compounds read low): 0.972 | normalized growth (locus YJL095W, strain BCK1 (second series), active compounds read low): 0.975 | normalized growth (locus YJL095W, strain BCK1, active compounds read low): 0.98 and 1 | normalized growth (locus YJL115W, strain asf1, active compounds read low): 0.983 | normalized growth (locus YJL129C, strain trk1, active compounds read low): 0.877 | normalized growth (locus YJL134W, strain LCB3, active compounds read low): 0.989 | normalized growth (locus YJL154C, strain vps35, active compounds read low): 0.974 | normalized growth (locus YJL164C, strain tpk1, active compounds read low): 0.981 | normalized growth (locus YJL166W, strain qcr8, active compounds read low): 0.952 | normalized growth (locus YJL168C, strain set2, active compounds read low): 0.965 | normalized growth (locus YJL187C, strain SWE1 (second series), active compounds read low): 0.979 | normalized growth (locus YJL187C, strain SWE1, active compounds read low): 0.975 | normalized growth (locus YJR043C, strain POL32, active compounds read low): 0.985 | normalized growth (locus YJR066W, strain TOR1, active compounds read low): 0.929
